IL1B NFkB inh – blocks IL-1B driven NFkB nuclear translocation in HUVEC cells; actives 0.43% (n = 94,000); AID 796; inhibition, % at 2 µM; HUVEC IL-1B NFkB p65 nuclear translocation imaging;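 active means inhibition above about 30% together with a positive call from visual inspection of the well image, limit read from the data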;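 further: nuclear over cytoplasmic p65 intensity ratio measured by imaging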
TNFa cytotox – HUVEC cytotoxicity counter-screen, TNF alpha stimulated. HUVEC TNFalpha-stimulated, Hoechst cell count, imaging. cell count reduction, % at 2 µM. actives 0.17% (n = 93,000). AID 848;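 active means cell count reduction exceeding the screen mean by over 5 SD, scaled to untreated wells per plate, cut at about 78% in these data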;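 further: cells counted after 24 h of TNF alpha exposure following the 1 h pretreatment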
VCAM1 TNFa inh – reduces TNF alpha induced VCAM1 expression in HUVEC; AID 802; inhibition, % at 2 µM; actives 0.48% (n = 95,000); HUVEC TNFa-induced VCAM-1 immunofluorescence, high-content imaging;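 active means inhibition above the batch mean plus 3 SD, with images confirmed as a hit by eye, cut at about 37% in these data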
NFkB transloc pot – enhances IL-1B driven NFkB nuclear translocation. HUVEC IL-1B NFkB p65 nuclear translocation imaging. activation, % at 2 µM. actives 0.3% (n = 94,000);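 active means activation above 40%, about the mean plus 3 SD, also judged a hit on visual image review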;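 further: percent activation is computed from the nuclear over cytoplasmic p65 intensity ratio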
HUVEC tox IL1B – toxic to HUVEC cells under IL-1B stimulation; HUVEC cell count loss, Hoechst imaging, IL-1B stimulated; cell count reduction, % at 2 µM; actives 0.41% (n = 94,000);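 active means cell count reduction more than 3 SD above the screen-wide mean, cut at about 70% in these data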
Hits are given with their value; - = inactive; . = no result shown. Only some compounds are listed: those with a hit (about 1.5% of all), similar ones and a draw of the others.

SMILES | IL1B NFkB inh | TNFa cytotox | VCAM1 TNFa inh | NFkB transloc pot | HUVEC tox IL1B
CC(C)C(NS(=O)(=O)c1cccs1)C(=O)NCCN1CCN(c2ccccc2)CC1 (stereo unspecified) | 33 | - | - | - | -
Cc1csc(NC(=O)CSc2nnc(-c3ccc(S(=O)(=O)N4CCCC4)cc3)o2)n1 | - | - | 72.9 | - | -
CN(CCC#N)S(=O)(=O)c1ccc2c(c1)c(=O)n(C)c(=O)n2C | - | - | - | - | -
CCOc1ccccc1NC=C1C(=O)OC(C)(C)OC1=O | - | - | - | - | -
NC1=NC(=O)CC(C(=O)NCCc2ccccc2)S1 (stereo unspecified) | 47 | - | - | - | -
Cc1nn2c(N3CCN(C(=O)c4ccco4)CC3)cc(C(C)(C)C)nc2c1-c1ccccc1 | - | - | - | - | -
CCOC(=O)Cn1nnnc1CN(Cc1cccs1)Cc1cc2cc(C)ccc2[nH]c1=O | - | . | - | - | -
CCc1ccc(C(C(=O)NC2CCCCC2)N(C(=O)CNC(=O)c2ccco2)c2cccnc2)cc1 (stereo unspecified) | - | - | - | - | -
O=C(CSc1nnc(-c2ccccc2)n1Cc1ccco1)Nc1ccc2c(c1)OCCO2 | - | - | - | - | -
Cc1nnc(-n2ncc(C#N)c2N)c2nn(-c3ccccc3F)c(C)c12 | - | - | - | - | -
CC(=Nc1cccc(O)c1)c1sc2ccccc2c1O | 53 | - | - | - | -
CCn1c(SCC(=O)Nc2cc3oc4ccccc4c3cc2OC)nnc1-c1cccs1 | - | - | - | 41 | -
CCc1ccc(NS(=O)(=O)c2cc(OC)ccc2OC)cc1 | - | 81 | - | - | -
COc1ccc(OC)c2sc(NC(=O)CCSc3ccccc3)nc12 | - | - | - | - | -
O=C(NCc1ccco1)C1CCN(C(=O)c2cc3sccc3n2Cc2ccc(F)cc2)CC1 | - | - | - | - | 89
Cn1c(Cc2cccs2)nnc1SC/C=C/c1ccccc1 | - | - | - | - | -
NS(=O)(=O)c1ccc(CNC(=O)CC23CC4CC(CC(C4)C2)C3)cc1 | 32.0 | - | - | - | -

Screening data: PubChem, Columbia University Molecular Screening Center
